High-throughput results: PubChem BioAssay, National Center for Advancing Translational Sciences (NCATS)
The entries come from a sample that favours hits as a whole.
KDM5B inhibitor – inhibitors of human KDM5B histone demethylase. Q9UGL1. KDM5B demethylase, FDH-coupled NADH fluorescence (FDH is formaldehyde dehydrogenase). Potency, µM (series often up to 57.7 µM), actives largely listed as inhibitors. 220,000 compounds, 2.6% hits. AID 1347165; active = well fitted inhibition curve with a large enough effect; note: nearly all actives have a fitted effect of over 70% in size
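Here, H3K4me3 peptide (12.5 µM in substrate mix) is demethylated by KDM5BΔAP, 200 nM final, after 10 min compound exposure. Formaldehyde product is coupled through FDH (0.25 U/mL in mix) to NADH fluorescence; 30-min ΔRFU feeds dose-response curves.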
Numbers stand for hits; . = inactive; ! = not active in a repeat.

SMILES	KDM5B inhibitor
CCCC(=O)Nc1ccc(C(=O)OC/C(=N/O)c2ccc(OC)cc2)cc1	.
O=C(CCc1ccsc1)N1CCCC(C(F)(F)F)C1 (centres undefined)	.
COc1ccc(OCC(=O)NCCNC(=O)c2ccccn2)cc1	.
NC(=O)Cn1ccc2cc(OCC3CCN(C(=O)Oc4ccccc4Cl)CC3)cnc21	28.2µM
CCOC(=O)c1cnc2c(OC)cccc2c1Nc1ccccc1	.
COCCn1ncc(N2CCC(C(=O)N3CCN(C(C)C)CC3)C2)cc1=O (centres undefined)	.
COc1ccccc1N1CCN([C@H]2[C@@H]3OC[C@@H](O3)[C@@H](N(CC3CC3)CC3CC3)[C@@H]2O)CC1	.
COCc1nnc2n1CCC(NC(=O)C1(c3ccc(OC)cc3)CC1)CC2 (centres undefined)	.
COc1ccccc1C(=O)N1CCC(n2cc(-c3nc(C(C)C)no3)nn2)CC1	.
CCCc1noc(-c2ccn3c(CNC(=O)CCC4CCCC4)nnc3c2)n1	3.5µM
Cc1cc(-c2c(C(=O)N3CCOCC3)c(C)nn2-c2ccccc2)no1	.
CC1(C)C(c2ccccc2)=[N+]([O-])C(c2ccccc2Cl)N1O (centres undefined)	.
O=C(Nc1cccc2cccnc12)NC1CCCCC1	.
CC(=O)N1CCCN(Cc2nc(-c3cccc(Oc4ccccc4)c3)oc2C)CC1	.
CCN(CC)Cc1ccc(CNC(=O)/C=C/c2cccs2)cc1	.
CC1CCCN(CC(=O)N(C)CC(=O)Nc2ccc(Cl)c(C(F)(F)F)c2)C1 (centres undefined)	.
CCOCC(=O)N1CCC(Nc2nccnc2OC)CC1	28µM
CC(Oc1ccc(F)cc1)C(=O)Nc1cccc(-c2nc3ccccc3o2)c1 (centres undefined)	.
CCCCN(CC)C(=O)c1nnn2cc(-c3ccc(Cl)cc3)[nH]c(=O)c12	.
O=c1c2c3c(nn2ccn1Cc1cc(F)cc(F)c1)CCCC3	.
O=C(c1cccc2[nH]ccc12)N1CCC2(CC1)N(Cc1cccc(F)c1)C(=O)CS2=O (centres undefined)	18µM
Cc1nc2ccn(Cc3cccnc3)c(=O)c2cc1C(=O)N1CCN(c2ccccc2)CC1	.
Cc1ccc2c(C(=O)NCc3cccc(Cl)c3)cc(NC(=O)C(C)C)cc2n1	25.1µM
O=C(NCC1CC1)c1ccc(Cn2ccn3nc4c(c3c2=O)CCCC4)cc1	.
CC(C)C(=O)N1CCC(N2C(=O)C(O)C23CCCCC3)CC1 (centres undefined)	.
SMILES	KDM5B inhibitor
COc1ccc(NC(=O)C2CCCN(c3cnccn3)C2)c(OC)c1 (centres undefined)	.
Cc1cc(C(=O)N2CCOCC2)c2c(C3CCNCC3)noc2n1	.
Cc1cn2nc(C(=O)NCc3ccccc3F)cc2c(N2CCCC2)n1	25.1µM
O=C(CSc1ccccc1)Nc1ccc(N2CCOCC2)c(F)c1	.
O=c1c2c(ncn2Cc2ccco2)n(Cc2ccccc2)c(=O)n1CC(O)c1ccccc1 (centres undefined)	.
Cc1c(Cl)cccc1NC(=O)CN1C(=O)NC(c2ccc(Cl)cc2)C2=C1COC2=O (centres undefined)	.
COc1ccc(NC(=O)CN2C(=O)NC3(CCC(C(C)(C)C)CC3)C2=O)cc1 (centres undefined)	.
CC(C)c1ccc(-n2nnnc2SCc2nc3ccccc3o2)cc1	.
COCCn1c(C)cc(-c2csc(NCc3ccccc3OC)n2)c1C	.
Cc1[nH]ncc1C(=O)N1CCOC(Cc2ccc(F)cc2)C1 (centres undefined)	.
O=C(Cc1cccs1)Nc1cccc(-c2nc3cc(Cl)ccc3o2)c1	.
COc1ccc(C(=O)NC2CCN(c3nc4ncccc4o3)CC2)cc1	22µM
c1c[nH]c(-c2nc3ncccc3[nH]2)c1	141µM!
CC(=O)c1ccc(N2CCN(C(C(=O)O)c3c[nH]c4cc(NC(=O)C(C)C)ccc34)CC2)cc1 (centres undefined)	.
CCc1noc(-c2ccn3c(CNC(=O)Cc4cccc(OC)c4)nnc3c2)n1	22µM
CCCN1CCC(N2C[C@@H](CO)[C@H](c3nc(COC)no3)C2)CC1	.
Cc1ccccc1-c1noc(-c2cc3c(COC(=O)C(C)C)cnc(C)c3oc2=O)n1	.
CCc1ccc2oc(C(=O)NCC(c3ccc(C)o3)N3CCCCC3)cc(=O)c2c1 (centres undefined)	.
Cc1cc(C)c(CNC(=O)c2nc(-c3cnn(C)c3)cc3c2ccn3C)c(=O)[nH]1	22µM
CN(C)c1cc(=O)c2ccnc(-c3cccc(CO)c3)c2o1	.
COc1cccc(C(=O)N[C@@H]2CN(c3ncccn3)C[C@H]2CN(C)C)c1C	32µM
O=C(Nc1ccc2oc(-c3cccc(Br)c3)nc2c1)c1ccc2c(c1)OCCO2	.
CC(Cc1c[nH]c2ccccc12)NC(=O)CCNc1nc(Cl)nc2nc[nH]c12 (centres undefined)	.
O=C(Nc1ccc(-c2cnc(C3CC3)o2)cc1)c1cccc(F)c1	.
CC(=O)c1ccc(NC(=O)[C@@]2(CC(=O)O)CC(c3ccc(F)cc3)=NO2)cc1	.
SMILES	KDM5B inhibitor
COc1ccccc1-c1nc(N2CCOCC2)cc2c1CN(c1ccccc1)C2=O	35µM
COc1ccc(-c2nc(-c3c(C)noc3C)cc3c2cc(-c2ccccc2)n3C)cn1	28.2µM
COc1ccc(OC2CN(Cc3cccnc3)C2)cc1	.
COc1ccc(C(CN)c2c[nH]c3ccccc23)cc1 (centres undefined)	.
c1cncc(-c2nc(NC3CCN(C4CC4)CC3)c3ccccc3n2)c1	.
CCNC(=O)c1n[nH]c2c1CN(C(=O)c1cccc(Br)c1)CC2	.
Cc1cc(CN2CCC3(CC2)CN(c2ccncn2)CC3CO)n(C)n1 (centres undefined)	.
Cn1cc(C(C(=O)O)N2CCN(c3ncccn3)CC2)c2cc(C(=O)O)ccc21 (centres undefined)	.
COc1ccc2[nH]cc(C(C(=O)O)N3CCN(C4=Nc5ccccc5Oc5ccccc54)CC3)c2c1 (centres undefined)	.
CCOc1ccccc1C1C(C#N)=C(N)OC2=C1S(=O)(=O)N(CC)c1ccccc12 (centres undefined)	.
O=C(Nc1ccc(Cl)cc1)N1CCC(c2nn(-c3ccc(Cl)cc3)c(=O)[nH]2)CC1	.
CCN(CC)C(=O)N1CCC2(CC1)C(OC)C(=O)N2c1cccc(F)c1 (centres undefined)	.
O=C(Cn1ncc(=O)c2ccccc21)N1CCCC1c1ccc2c(c1)OCCCO2 (centres undefined)	.
Cc1noc(-c2ccn3c(CNC(=O)c4ccccn4)nnc3c2)n1	.
COc1ccc(NC(=O)c2cc3c(=O)n(Cc4cccnc4)ccc3nc2C)cc1OC	.
COc1cccc(CC(=O)N2CCCCCCNC(=O)[C@H]3CCCC[C@H]32)c1	.
CCCCN(Cc1ccccc1)c1ccc(NS(=O)(=O)c2ccc(C)c(C)c2)cc1C(=O)O	.
Cn1c(SCc2ccc(F)cc2)nc(=O)c2c1NC(=O)CC2c1ccc(F)c(Br)c1 (centres undefined)	.
COc1ccc(NC(=O)C2CCN(c3cnccn3)CC2)cc1OC	.
O=C(c1nc(-c2ccccc2)c2ccccn12)N1CCN(c2ncccn2)CC1	.
CCn1cc(C(=O)N2CC(=O)N(CCc3ccccc3)CC(OCc3cccc(OC)c3)C2)cn1 (centres undefined)	.
O=C(c1nc2sccn2c1Br)N1CCC(N2CCCCC2)CC1	.
C[S+](=O)([O-])NC1CC2(CCN(C(=O)Cc3c[nH]c4ccccc34)CC2)c2ccccc21 (centres undefined)	.
O=C1CCN(Cc2cccc(OC(F)(F)F)c2)CCCCCCN1	.
O=C1NCCOCCCN(C(=O)NCc2ccccc2)[C@H]2CCC[C@@H]12	.
SMILES	KDM5B inhibitor
COc1ccc(CCNC(=O)CN(c2cccc(Cl)c2Cl)S(=O)(=O)c2ccccc2)cc1	.
COc1ccc(CCN2C(=O)O[C@@H]3CN(c4nc(C)cc(C)n4)C[C@@H]32)cc1	17.8µM
O=C(O)c1ccc(-c2cccnc2)cc1	.
COCCNC(=O)c1cc(C2CC2)nc2c1c(C1CCCNC1)nn2C (centres undefined)	89µM
N#Cc1ccc(-c2csc(-c3ccncc3)n2)cc1	.
CSCc1noc(CNC(=O)CC(c2ccccc2)c2ccccc2Cl)n1 (centres undefined)	.
CC(C)OC(=O)CCNC(=O)c1ccc(CS(C)(=O)=O)cc1	.
